# Values joined by “and” are separate entries in the source; they are usually repeats but may differ in a detail not shown here. Identical values can stand only once. This is part of a sample that, as a whole, favours compounds with a hit. Of some 83,000 tested, about 20% had one in any assay.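 Interpretation: 100, growth as untreated; towards 0, rising growth inhibition; 0, no net growth; 0 to -100, cell death. Compounds scoring below 10 were considered active.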 Active and inactive are the calls of the source.
# Test system: MDA-MB-468 breast
# Assay: NCI-60 one-dose screen, 48 h (100 = growth as untreated, 0 = no growth, -100 = all killed)
# Details: 10 µM unless noted
row,Structure (SMILES),growth
1,CCN(CC)c1ccc(N=O)cc1,23.7% (inactive)
2,COc1cc(C(=O)/C=C/c2c(-c3ccc(F)cc3)nc3sc(C)cn23)cc(OC)c1OC,14.1% (inactive)
3,Cc1ccc2c(n1)C(=O)C(Cl)=C(Nc1ccc(N3CCN(C)CC3)cc1)C2=O,-84.6% (active)
4,Nc1ncnc2c1ncn2C1OC(CO)C(O)C1O (stereo not given),116% (inactive) and -13.3% (active)
5,OC1CCCc2ccccc21 (stereo not given),97.4% (inactive)
6,Cn1c(=O)c2[nH]c(N/N=C/c3ccccc3Br)nc2n(C)c1=O,115% (inactive)
7,C[C@H]1[C@H](C)CC[C@]2(COC(=O)c3cccnc3)CC[C@]3(C)C(=CC[C@@H]4[C@@]5(C)CCCNC(C)(C)[C@@H]5CC[C@]43C)[C@H]12,42.5% (inactive)
8,Nc1ccc2ccc(N)cc2c1,75.8% (inactive)
9,C[C@@H](C[C@H](CCO)c1cc(C(F)(F)F)cc(C(F)(F)F)c1)c1ccc2ccccc2c1,83.9% (inactive)
10,OC(COc1ccccc1Cl)COc1ccccc1Cl,102% (inactive)
11,CCCOC(=O)Nc1nc2ccc(SCC(C)C)cc2s1,-9.94% (active)
12,COc1ccc(-c2nsc3c2NC(=O)CC3c2ccc3c(c2)OCO3)cc1 (stereo not given),10.3% (inactive)
13,COc1ccc2nc(-c3ccc(Cl)cc3)cc(-c3nnc(SC/C(=N/O)c4ccccc4)o3)c2c1,9.96% (active)
14,O=C(Nc1ccc(Br)cc1F)c1cc(F)ccc1O,-0.885% (active)
15,CC(C)(CO)N(CCO)CCO,95.1% (inactive)
16,COc1ccc2c3ccnc(C(F)(F)F)c3n(CCCCN)c2c1,33.7% (inactive)
17,OC(CCCCCCCCC(O)CN1CCc2ccccc2C1)CN1CCc2ccccc2C1 (stereo not given),127% (inactive)
18,CC(=O)c1cc(C(=O)c2ccc3c(c2)Sc2ccccc2N3)c2c(C)cc(C)cn12,14% (inactive)
19,COc1ccc2c(c1)OC(N)=C(C#N)C2c1ccc(F)cc1 (stereo not given),7.54% (active)
20,Cc1cc(O[C@@H]2O[C@@H](C)[C@H](O)[C@@H](O)[C@H]2O)c2c3c(c(O[C@@H]4O[C@@H](C)[C@H](O)[C@@H](O)[C@H]4O)cc2c1)C(=O)c1c(O)cccc1C3=O,67.5% (inactive)

row,Structure (SMILES),growth
1,OCCCc1n(Cc2ccc3ccccc3c2)c2ccccc2[n+]1Cc1ccc2ccccc2c1,-27.7% (active)
2,CC1(C)[C@@H](O)CC[C@]2(C)[C@H]3CC[C@@H]4[C@H]5[C@H](C(=O)/C=C\c6ccccn6)CC[C@]5(O)CC[C@@]4(C)[C@]3(C)CC[C@@H]12,23.8% (inactive)
3,CN1CCN(Cc2ccc(C(=O)Nc3cncc(C#Cc4cnc(N)c5ccccc45)c3)cc2C(F)(F)F)CC1,-61.9% (active)
4,CCOC(=O)N1C=CC2C=CC1C1C=CC=CC2N1C(=O)OCC (stereo not given),53.1% (inactive)
5,Cc1ccc(Nc2cc(N)nc(N)n2)cc1,92.2% (inactive)
6,CCCC(C)c1cc(Cc2cc(Cl)cc(Cl)c2O)c(O)c(Cc2cc(Cl)cc(Cl)c2O)c1 (stereo not given),-1.2% (active)
7,Cc1cc(C(=C2C=CC(=Nc3ccccc3)C=C2)c2ccc(Nc3ccccc3)cc2)ccc1N,-84.2% (active)
8,CCN(CC)c1ccc2nc3c4ccccc4c(=O)cc-3n(-c3ccccc3)c2c1,-17.5% (active)
9,NC1(C(=O)O)CSSC1,29.6% (inactive)
10,COc1cccc(C(=O)OCC(O)C(=O)NC23CC4CC(CC(C4)C2)C3)c1 (stereo not given),88% (inactive)
11,CCOC(=O)c1c(C)oc2ncnc(Nc3ccc(NC(=O)Nc4cccc(Cl)c4)cc3)c12,49.7% (inactive)
12,COc1cc(-c2csc(NC(=O)Nc3cc(Cl)cc(Cl)c3)n2)cc(OC)c1OC,-6.75% (active)
13,Cc1cccc2c1O/C(=C\c1ncc([N+](=O)[O-])n1C)C2=O,-12.6% (active)
14,CC(=O)N1N=C(c2ccc(Nc3nc(NCCO)nc(NCCO)n3)cc2)CC1c1ccc(Cl)cc1 (stereo not given),105% (inactive)
15,CC1=C(C(=O)c2ccccc2)C(c2ccc3c(c2)OCO3)NC(=S)N1 (stereo not given),54.3% (inactive)
16,CNC(=O)NN,107% (inactive)
17,Nc1nc(Nc2ccc(F)cc2)nn1C(=O)c1cc(Cl)ccc1Cl,60.6% (inactive)
18,CSc1nc(O)c(-c2ccccc2)c(=O)[nH]1,99.1% (inactive)
19,CCCCCCCCSC1=CC(=O)C(OC)=C(OC)C1=O,-75% (active)
20,Cc1ccccc1NC(=O)c1cc2ccccc2cc1O,79.5% (inactive)
